Source: PubChem BioAssay
dFosB act: enhances mouse delta FosB homodimer DNA binding; activation, % at 25 µM; purified delta FosB, TAMRA-CDK5 oligo fluorescence polarization; percent of positive-control signal above neutral wells; hit rate 0.99% among 340,000; P13346; AID 493131;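 active = mean activation above about 17%, with every replicate also reaching it, limit read from the data, passing the limit was not always enough; inconclusive = only one of the two conditions met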
Target sequence (P13346 whole entry, looked up): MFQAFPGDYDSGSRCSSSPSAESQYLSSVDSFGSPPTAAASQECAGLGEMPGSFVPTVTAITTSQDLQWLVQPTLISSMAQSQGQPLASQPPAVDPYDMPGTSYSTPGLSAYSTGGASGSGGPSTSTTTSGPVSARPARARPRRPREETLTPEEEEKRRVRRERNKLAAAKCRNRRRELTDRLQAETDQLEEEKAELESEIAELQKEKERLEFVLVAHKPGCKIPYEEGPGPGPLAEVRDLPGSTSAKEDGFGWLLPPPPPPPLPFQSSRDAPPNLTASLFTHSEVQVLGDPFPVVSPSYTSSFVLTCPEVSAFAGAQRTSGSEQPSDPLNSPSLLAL
14-3-3 Bad inh: disrupts binding of bovine 14-3-3 zeta to phospho-Bad peptide; P63103; TR-FRET 14-3-3zeta/Dy647-pBad peptide displacement, 1 h; inhibition, % at 21.7 µM; hit rate 0.71% among 220,000;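 active = inhibition above about 70%, limit read from the data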;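 note: 0% = full 14-3-3 plus peptide FRET controls and 100% = background without 14-3-3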
Target sequence (P63103 whole entry, looked up): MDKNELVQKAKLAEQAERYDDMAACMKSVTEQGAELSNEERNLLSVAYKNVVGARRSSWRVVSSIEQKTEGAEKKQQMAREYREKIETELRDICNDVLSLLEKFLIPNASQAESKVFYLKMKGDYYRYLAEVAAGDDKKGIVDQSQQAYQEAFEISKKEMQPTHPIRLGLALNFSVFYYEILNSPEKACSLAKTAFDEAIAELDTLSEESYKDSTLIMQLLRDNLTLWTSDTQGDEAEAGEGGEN
NCF1 inh: p47phox (human) inhibition; P14598; p47phox/p22phox peptide binding, fluorescence polarization, 2 h; inhibition, % at 24.7 µM; hit rate 0.53% among 220,000; AID 1274;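 active = inhibition above about 30%, limit read from the data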;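 note: 0% = p47phox with labelled peptide and 100% = labelled peptide alone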
HMGR II inh: inhibitors of class II HMG-CoA reductase from Enterococcus faecalis; AID 1066; inhibition, % at 10 µM; purified E. faecalis HMGR, NADPH absorbance 340 nm kinetic; hit rate 0.41% among 190,000;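 active = inhibition above a set limit, the median over all tested compounds plus 3 SD, cut at about 9.5% in these data; inconclusive = no clear call, values can overlap the other calls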;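 note: enzyme runs in reverse so mevalonate oxidation gives rising NADPH absorbance; 0% = complete reaction with DMSO and 100% = background rate lacking mevalonate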
Active calls of the source: *; ? = inconclusive; · = no result shown; + = active, no number; [ ] = dose if it differs, or a comment. Only some compounds are listed: those with a hit (about 1.9% of all), similar ones and a draw of the others.

SMILES	dFosB act	14-3-3 Bad inh	NCF1 inh	HMGR II inh
O=C(NC(=S)Nc1cccc(NC(=S)NC(=O)c2ccco2)n1)c1ccco1	23*	49	-96	1
Cc1ccc(/C=C2\SC(=S)N(CCC(=O)NNC(=O)c3ccccc3O)C2=O)cc1	66*	·	·	·
COc1cc2cc(C(=O)N[C@@H](Cc3ccccc3)C(=O)O)n(C)c2c(OC)c1OC	3	·	·	·
COc1cccc2sc(Nc3nc(-c4cc5ccccc5oc4=O)cs3)nc12	-9	94*[fluorescence artefact?]	-31	-1
C#CCOCCOCCOCCNc1nc(N2CCN(C(=O)Cn3cc(CC(C)O)nn3)CC2)nc(N2CCN(C(=O)[C@H](C)n3cc(CCCN=C(N)N)nn3)CC2)n1 (stereo partly drawn)	·	84*	-3	-4
COc1cc(OC)cc(C(=O)NC(C(=O)O)C23CC4CC(CC(C4)C2)C3)c1 (stereo not drawn)	-11	-2	4	14*
Cc1cccc(NC(=O)CCn2cnnn2)c1	1	-13	-3	-8
CCOc1cc(/C=N/NC(=O)c2ccc(-c3csc(Nc4ccc(C)cc4)n3)cc2)ccc1OCC(=O)O	-21	75*	-29	-7
Cc1cc(N/N=C/c2cccc(F)c2)nc(NCc2ccccc2)n1	33*	0	-19	·
CCOC(=O)N1CCN(S(=O)(=O)CCNC(=O)c2ccccc2)CC1	-4	·	·	·
Cc1cc(NC(=O)CSc2nc3c(sc4ccccc43)c(=O)n2CCc2ccccc2)n[nH]1	1	13	32*	-2
CCc1nnc(NC(=O)CCC(=O)N2CCCC2)s1	6	0	90*	0
C=C(C)CSc1nc2c(c(=O)[nH]c(=O)n2C)n1Cc1ccccc1	-9	2	-5	·
CCN1C(=O)CC(C(=O)O)SC1=Nc1ccc(OC)cc1 (stereo not drawn)	-3	9	-3	-3
N#Cc1ccc(C(c2nnnn2Cc2ccccc2)N2CCCC2)cc1 (stereo not drawn)	0	70*	-15	6
CCC(C(=O)OC)n1c(-c2ccccc2)nc2ccccc2c1=O (stereo not drawn)	-7	-7	-17	12*
O=C1Nc2ccc(F)cc2C12Nc1ccccc1-c1nnc(SCc3ccccc3F)nc1O2 (stereo not drawn)	-7	·	43*	0
Cc1ccc(C(=O)NCCN2C3=NC[C@H](Cc4ccc(O)cc4)N3C[C@H]2Cc2ccc(O)cc2)cc1Br	6	-3	-1	·
COC(=O)C1=C(C)N(C)C(=S)N(C)C1c1ccc(OC)cc1 (stereo not drawn)	-7	-17	0	12*
Cc1ccc(NC(=O)CCNS(=O)(=O)c2ccccc2F)cc1S(=O)(=O)N1CCOCC1	-14	·	·	·
COc1ccc(CNC(=O)c2c(O)c3cccc4c3n(c2=O)CCC4)cc1OC	-4	4	54*	-1
NS(=O)(=O)c1ccc(NC(=O)Cn2nc(C(=O)O)c3ccccc3c2=O)cc1	-5	·	·	·
O=C(c1ccco1)N1C(=O)c2cccc3cccc1c23	-23	-6	150*	-1
O=C(NCCN1C(=O)S/C(=C/c2ccccc2)C1=O)C1CC(=O)N(Cc2ccccc2)C1 (stereo not drawn)	-13	·	·	·
COC(=O)c1ccc(=O)c2nc3/c(=C/O)c(O)cc(=O)c3[nH]c12	-8	73*	-10	·
SMILES	dFosB act	14-3-3 Bad inh	NCF1 inh	HMGR II inh
O=C(Nc1sc2c(c1C(=O)c1ccccc1)CCCC2)c1cccnc1	5	-15	-9	-5
CC(C)(C)C(=O)NC1CC2CCCC(C1)N2C(=O)Nc1cccc(Cl)c1 (stereo not drawn)	-9	·	·	·
CCOC(=O)C1CCCN(Cc2ccccc2Cl)C1 (stereo not drawn)	1	71*	-3	-8
O=C(OCC(=O)N1CCN(C(=O)c2ccco2)CC1)c1cc(-c2ccc(Cl)c(Cl)c2Cl)nc2ccccc12	0	4	37*	1
C[C@H](NC(=O)[C@@H]1Cc2ccccc2CN1)C(=O)Nc1ccc2c(c1)OCCO2	-2	·	·	·
Nc1nc(Nc2ccccc2)nc(NCc2ccccc2)c1[N+](=O)[O-]	34*	4	-2	·
COc1cc(/C=C2\SC(=S)N(NC(=O)c3ccncc3)C2=O)ccc1O	33*	0	-203	·
COc1ccc(/C=C/C(=O)NC(=S)Nc2cc3oc4ccccc4c3cc2OC)cc1	2	-4	20	-7
CC1CCN(CC(=O)Nc2ccccc2-c2ccccc2)CC1	-2	2	-1	0
CC1CCN(C(=O)CNS(=O)(=O)c2ccc(Br)s2)CC1	-5	1	-11	-2
CCN1CCN(c2nc(-c3ccccn3)nc3ccccc23)CC1	-8	-2	-5	-6
Cc1ccnc(SCc2cn3c(C)cc(C)nc3n2)n1	-2	-14	5	-1
Cc1[nH][nH]c(=O)c1C(c1c(C)[nH][nH]c1=O)c1cn(Cc2ccc(F)cc2)c2ccccc12	4	-25	-6	53*
COc1ccc(NC(=O)c2ccccc2NC(=O)c2ccccc2C(=O)O)c(OC)c1	0	·	·	·
COc1cc2c(cc1OC)C(=O)Cc1ccc3c(c1CN(C)CC2)OCO3	0	-2	-4	4
COc1ccccc1OCC(=O)Nc1ccc(N2CCCCC2)cc1	-3	6	-6	-2
COc1cc(OC)cc(-c2c(C#Cc3ccsc3)c3cc(-c4cc(OC)c(OC)c(OC)c4)ccc3n2C)c1	-4	·	·	·
CCCCCOCC1CC(C/C(C)=N/Nc2nc(-c3ccccc3)cs2)C(=O)O1 (stereo not drawn)	-10	81*	0	-3
Cc1ccc(NC(=O)Cn2c(O)c(N=NC(=O)c3cc4ccccc4cc3O)c3ccccc32)cc1	-11	82*[fluorescence artefact?]	58*	1
COc1ccc(C(=O)C(c2ccccc2)N2CCOCC2)cc1 (stereo not drawn)	0	71*	3	-1
C/C=C/COC(=O)c1[nH]c2c(c1C)C(=O)CC(c1ccc(N(C)C)cc1)C2 (stereo not drawn)	85*	10	-13	6
C=CCN1C(=O)/C(=C2/Sc3ccccc3N2CCCS(=O)(=O)O)SC1=S	-13	72*	-45	8
CN1CCN(C(=O)C2=C[C@@H](C3CC3)C[C@@H](OCc3ccc(CO)cc3)O2)CC1	1	3	-2	9.8*
Cc1cc(/C=C2/C(=N)N3C(c4ccccc4)=CSC3=NC2=O)c(C)n1-c1ccccc1	-16	-11	-69	-8
O=C(Cc1c(F)cccc1Cl)OCC(=O)c1ccc[nH]1	-3	·	·	·
SMILES	dFosB act	14-3-3 Bad inh	NCF1 inh	HMGR II inh
O=C1NCCCC1C(=O)Nc1ccccc1C(F)(F)F (stereo not drawn)	2	-4	-9	+
OC(COc1ccc2c(c1)CCC2)Cn1cnc2ccccc21 (stereo not drawn)	-11	23	3	0
Cn1c(NC(=O)CCc2ccccc2)cc(=O)n(C)c1=O	-2	3	-5	2
O=c1[nH]cnc2c([N+](=O)[O-])cccc12	-1	11	-7	2
COc1ccc(CCNC(=O)CCn2cccc2)cc1OC	4	-2	-10	-2
CCN1CCN(c2nc3c(c(=O)[nH]c(=O)n3C)n2Cc2ccccc2F)CC1	-2	·	·	·
CN1CCN(c2ccc(Nc3ccnc4cc(Cl)ccc34)cc2)CC1	57*	·	·	·
O=C(CN1CCCCC1)N1CCN(S(=O)(=O)c2ccccc2)C1	10	-3	0	-5
CC(C)CN(C(=O)COC(=O)CNC(=O)c1ccc(Cl)cc1)C1CCS(=O)(=O)C1 (stereo not drawn)	-5	-9	8	-1
